HCMV antiviral = human cytomegalovirus inhibition | HFF cells, HCMV-luciferase reporter, 72 h; hits give low values | activity change, negative = inhibition, % at 57.5 µM | 410,000 compounds, 4.5% hits; in the data active means activity change below about -60%; inconclusive means no clear call, values can overlap the other calls; inactive means above about -39%; further: on the % scale 0 is the no-effect control and ±100 the full control effect
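Steps: HFFs plated, 16 h 37C; compounds added; HCMV-luciferase added to MOI 1 PFU/cell; 72 h 37C; OneGlo reagent, 5 min room temperature; luminescence read, normalized to controls.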
HCV inh = blocks hepatitis C virus; Huh7.5.1 HCVcc-Cre infection, luciferase reporter, 44 h; Potency, µM (top dose mostly 41.8 µM), for the others: top-dose activity change, negative = inhibition, actives largely listed as inhibitors; 340,000 compounds, 3.4% hits; AID 651820; further: potency means the concentration at half of the fitted maximal effect; on the % scale 0 is the no-effect control and ±100 the full control effect
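Seed cells (1,000/well) for 4 h; treat with compound and infect with HCVcc-Cre, moi about 0.5. Incubate 44 h, then detect luciferase activity.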
Shiga toxin inh = Shiga toxin inhibition; inhibition, % at 38.7 µM; Vero cells, Shiga toxin protein synthesis inhibition reporter; 290,000 compounds, 9.2% hits; in the data active means inhibition mostly above about 28%, no sharp cut-off; inactive means mostly below about 43%; further: 0% is about no effect
CHX counter = affects cycloheximide protein synthesis inhibition readout, counter-screen; max response, %; AID 2314; 300,000 compounds, 12% hits; cell reporter, cycloheximide protein synthesis inhibition counterscreen; in the data active means max response mostly above about 13%, no sharp cut-off; inactive means mostly below about 14%; further: read at 38.3 µM for the half of the compounds with a filed dose; 0% is about no effect
Pf growth 48h = P. falciparum growth inhibition at 48 hours (one generation); Potency, µM (doses to about 28.7 µM), for inactives: at the highest dose activity change, negative = inhibition, most hits filed as inhibitors; 310,000 compounds, 5.9% hits; P. falciparum luciferase growth in erythrocytes, 48 h; AID 504832; further: potency means the concentration at half of the fitted maximal effect; on the % scale 0 is the no-effect control and ±100 the full control effect
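Read-out is firefly luciferase luminescence from an integrated reporter in P. falciparum, so falling signal marks reduced parasite growth. Infected erythrocytes were at 2% hematocrit and 0.1% parasitemia (final) in Albumax-supplemented RPMI 1640.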
Pf growth 96h = inhibits malaria parasite growth, 96 h | P. falciparum luciferase reporter growth, 96 h | Potency, µM (series often up to 28.7 µM), for inactives: top-dose activity change, negative = inhibition, hits mostly inhibitors | 320,000 compounds, 6.9% hits | AID 504834; further: potency means the concentration at half of the fitted maximal effect; on the % scale 0 is the no-effect control and ±100 the full control effect
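Erythrocytes infected with luciferase-expressing P. falciparum were dispensed at 2% hematocrit and 0.05% parasitemia (final), then incubated with compounds 96 hours at 37 C in 5% CO2. Luminescence after detection reagent addition reported growth.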
Starred values were filed as active, the others as inactive. Rows were chosen to be rich in hits. Some 21% of all compounds tested hit in one or more screens of this group. Unless noted, the call rests on the fitted dose curve; in most records, active means well fitted inhibition curve with a large enough effect; inconclusive means small, poorly fitted or top-dose-only effect, or another doubt; inactive means no such curve, though single readings can be large or run the other way.

How did O=C(CSc1ccccc1)Nc1ccc2sccc2c1 do in these assays?
HCMV antiviral: 22.7; HCV inh: -7.7%; Shiga toxin inh: 44.5*; CHX counter: 45.1*; Pf growth 48h: 48.9%; Pf growth 96h: 41.6%

Results for Cc1ccsc1C(=O)NNC(=O)C1CC=CCC1C(=O)O (configuration not stated) ?
HCMV antiviral: -7.2; HCV inh: 13.1%; Shiga toxin inh: active; CHX counter: 45.0*; Pf growth 48h: 20.1%; Pf growth 96h: -1.9%

Results for COc1ccc(-c2nnc(N3CCOCC3)c3ccccc23)cc1 ?
HCMV antiviral: -28.2; HCV inh: -19.1%; Shiga toxin inh: 19.4; CHX counter: -0.2; Pf growth 48h: -8.9%; Pf growth 96h: 13.1µM*

What do the screens show for `CCCCC(=O)Nc1nnc(/C=C/c2ccc(OC)cc2)s1`?
HCV inh: 1.7%; Shiga toxin inh: -6.2; CHX counter: -1.1; Pf growth 48h: 38.9%; Pf growth 96h: -21.1%

How did CCCC(=O)Nc1nnc(/C=C/c2ccc(OC)cc2)s1 do in these assays?
HCMV antiviral: 15.7; HCV inh: -14.0%; Shiga toxin inh: 21.5; CHX counter: 19.1*; Pf growth 48h: -3.1%; Pf growth 96h: -8.6%

Results for O=C(N/N=C/c1cc([N+](=O)[O-])ccc1O)c1ccc2c(c1)OCCO2 ?
HCMV antiviral: 24.7; HCV inh: inconclusive; Shiga toxin inh: 16.5; CHX counter: 17.6*; Pf growth 48h: -90.8%; Pf growth 96h: 98.6%

Results for CCN(CC)S(=O)(=O)c1cc(NC(=O)C(C)N2CCN(c3ccccn3)CC2)ccc1C (configuration not stated) ?
HCMV antiviral: -28.9; HCV inh: inconclusive; Shiga toxin inh: 11.3; CHX counter: 1.6; Pf growth 48h: 11.7µM*; Pf growth 96h: 3.7µM*

What do the screens show for `COc1cc(O)c(C(CCN2CCOCC2)c2cc(OC)c(OC)c(OC)c2)c(OC)c1` (configuration not stated)?
HCMV antiviral: -3.2; HCV inh: inconclusive; Shiga toxin inh: 4.8; CHX counter: -6.6; Pf growth 48h: inconclusive; Pf growth 96h: inconclusive

Results for Cc1ccc2nc(-c3cc(NC(=O)c4ccc5c(c4)OCCO5)ccc3Cl)oc2c1 ?
HCMV antiviral: 6.8

Results for Clc1cccc(CNCCCSc2nnnn2-c2ccccc2)c1 ?
HCMV antiviral: -3.9

What do the screens show for `CCOc1ccc(OCC)c(NC(=O)CC2Oc3ccc(C)cc3NC2=O)c1` (configuration not stated)?
HCMV antiviral: 4.2; HCV inh: inconclusive; Shiga toxin inh: -10.6; CHX counter: -5.4; Pf growth 96h: 10.4µM*

What do the screens show for `Cc1c(/C=C/C(=O)c2ccc(Cl)s2)cnn1C`?
HCMV antiviral: 7.5; HCV inh: 2.0%; Shiga toxin inh: 36.9; CHX counter: 26.7*; Pf growth 48h: 71.0%; Pf growth 96h: -8.0%

How did CSC[C@H]1CN(CCc2ccccc2)C(=O)[C@@H]1CC(=O)Nc1ccc(Br)cc1 do in these assays?
HCMV antiviral: -16.7

What do the screens show for `c1cnc2c(c1)ccc1ncccc12`?
HCMV antiviral: 0.0; HCV inh: 7.5%; Shiga toxin inh: -13.3; CHX counter: 1.3; Pf growth 48h: 8.5%; Pf growth 96h: 12.8%

Results for COc1cccc(NC(=O)c2cc3ccccc3cc2OC)c1 ?
HCMV antiviral: 131.8; HCV inh: -22.0%; Shiga toxin inh: 107.8*; CHX counter: 54.6*; Pf growth 48h: 91.5%; Pf growth 96h: inconclusive

How did CC(=O)/C(N=Nc1cccc(C(F)(F)F)c1)=C(\C)O do in these assays?
HCMV antiviral: -36.0; HCV inh: inconclusive; Shiga toxin inh: 11.4; CHX counter: 1.0; Pf growth 48h: -10.7%; Pf growth 96h: -0.4%

What do the screens show for `Cc1ccc(/C=C2\SC(N3CCCC3)=NC2=O)cc1`?
HCMV antiviral: -5.6; Shiga toxin inh: 28.0; CHX counter: 6.7; Pf growth 48h: inconclusive; Pf growth 96h: 20.5%

Results for O=C1N=C(N2CCCCC2)S/C1=C/C1=Cc2ccccc2OC1 ?
HCMV antiviral: 4.2; HCV inh: -20.0%; Shiga toxin inh: 76.1*; CHX counter: 37.0*; Pf growth 48h: 18.8%; Pf growth 96h: inconclusive

Results for Cc1ccc(C)c(N2CCN(S(=O)(=O)c3cc(-c4cc(C)no4)ccc3C)CC2)c1 ?
HCMV antiviral: 0.0

How did COc1cc2c(cc1OC)C(c1cc(OC)c(OC)c(OC)c1)NCC2 (configuration not stated) do in these assays?
HCMV antiviral: -21.0; HCV inh: inconclusive; Shiga toxin inh: 7.5; CHX counter: -2.2; Pf growth 48h: -1.4%; Pf growth 96h: -5.6%

What do the screens show for `Cn1c(=O)n(C)c2cc(N3CCCCC3)c(NC(=O)Nc3ccc(Br)cc3)cc21`?
HCMV antiviral: -33.3

Results for Cc1ccc(-c2cc3nc(C)cc(NCc4ccco4)n3n2)cc1 ?
HCMV antiviral: 117.7; Shiga toxin inh: 58.9*; CHX counter: 54.5*; Pf growth 48h: 3.2%; Pf growth 96h: 21.8%

What do the screens show for `COC(=O)[C@@]12CCCN1[C@H](c1ccc(-c3cccc(Cl)c3)c(OC)c1)[C@H]1C(=O)N(C)C(=O)[C@H]12`?
HCMV antiviral: 23.3; HCV inh: inconclusive; Pf growth 48h: 2.33µM*; Pf growth 96h: 0.329µM*

Results for COc1ccccc1N1CCN(C(=O)c2cccc(S(=O)(=O)N3c4ccccc4CC3C)c2)CC1 (configuration not stated) ?
HCMV antiviral: -34.9; HCV inh: 10µM*

Results for CC(=O)N1CCCC1c1nc2ccccc2n1Cc1cccc(C)c1 (configuration not stated) ?
HCMV antiviral: 3.4

How did CCOc1ccc(NC(=O)c2ccc(CC)s2)c([N+](=O)[O-])c1 do in these assays?
HCMV antiviral: -33.6; HCV inh: inconclusive; Shiga toxin inh: 34.0*; CHX counter: 23.3*; Pf growth 48h: 42.3%; Pf growth 96h: inconclusive

Results for O=C(NC1CC1)C1=C[C@@H](C2CC2)C[C@@H](OCc2ccc(CO)cc2)O1 ?
HCMV antiviral: 7.8; HCV inh: -8.1%; Shiga toxin inh: 19.1; CHX counter: -1.3; Pf growth 48h: 45.1%; Pf growth 96h: 36.8%

How did CC(C)(C)OC(=O)N(CCc1ccccc1)Cc1ccccc1OCc1cccc(NC(=O)C2CCCC2)c1 do in these assays?
HCMV antiviral: -9.7; HCV inh: -29.1%

Results for Cc1cccc(N2CCN(C(=O)C3CCN(C(=O)c4cc5sccc5n4C)CC3)CC2)c1C ?
HCMV antiviral: -20.9

Compound activity as filed in PubChem.
